Assay [1] addresses Guanine nucleotide-binding protein G(i) subunit alpha-1 (Homo sapiens) (UniProt P63096). Nature of the assay: qHTS Assay for Inhibitors of RGS12 GoLoco Motif Activity (Green Fluorophore) (AID 879).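 Also: negative values mean loss of peptide binding seen as reduced polarization.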 The note with it: Galphai1/FITC-RGS12 GoLoco peptide, fluorescence polarization; series mostly up to 57.1 µM. The method in brief:
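A drop in FITC polarization marked displacement of the FITC-tagged RGS12 GoLoco peptide (10 nM) from Gαi1 (50 nM). Compounds were incubated 10 min at room temperature in Tris pH 7.5 buffer containing 150 mM NaCl, 0.1 mM GDP and 0.05% NP40; unlabeled peptide titration served as control.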

The target of assay [2] is Cytochrome P450 3A4 (Homo sapiens) (UniProt P08684). The experiment in a line: qHTS Assay for Activators of Cytochrome P450 3A4 (AID 885). Also: nearly all actives have a fitted effect of over 65% in size. The settings on record: recombinant CYP3A4, Luciferin-PPXE luminescence, 60 min; series mostly up to 57.1 µM. The method in brief:
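Human CYP3A4 dealkylates Luciferin-PPXE to luciferin, which luciferase detection converts to light. Substrate was at its KM (25uM), buffer 200mM KPO4, reaction 60 min at RT.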

For assay [3], the target named is Cytochrome P450 2D6 (Homo sapiens) (UniProt P10635). Nature of the assay: qHTS Assay for Inhibitors and Substrates of Cytochrome P450 2D6 (AID 891). Also: nearly all actives have a fitted effect of over 60% in size. Also: potency is read from the fitted curve at half-maximal effect. The settings on record: recombinant CYP2D6, luciferin-ME EGE luminescence; series mostly up to 57.1 µM. The method in brief:
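Luminescent read-out of luciferin formed by 5 nM human CYP2D6 demethylating 30 uM Luciferin-ME EGE (Km level) over 60 min at room temperature after NADPH regeneration addition. Data normalized to full inhibition by 1.43 uM quinidine.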

The target in assay [4] is Cytochrome P450 3A4 (Homo sapiens) (UniProt P08684). The experiment in a line: qHTS Assay for Inhibitors and Substrates of Cytochrome P450 3A4 (AID 884). Also: nearly all actives have a fitted effect of over 50% in size. Also: potency is read from the fitted curve at half-maximal effect. The settings on record: recombinant CYP3A4, Luciferin-PPXE luminescence; series mostly up to 57.1 µM. The method in brief: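 Luminescent readout of luciferin produced by CYP3A4 (20 nM) dealkylation of Luciferin-PPXE, 25 uM (its KM). NADPH-driven reaction ran 60 min at RT after 10 min compound preincubation; data scaled to 57 uM ketoconazole as 100% inhibition.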
Chain of Cytochrome P450 3A4 (Homo sapiens) (P08684 whole entry, looked up): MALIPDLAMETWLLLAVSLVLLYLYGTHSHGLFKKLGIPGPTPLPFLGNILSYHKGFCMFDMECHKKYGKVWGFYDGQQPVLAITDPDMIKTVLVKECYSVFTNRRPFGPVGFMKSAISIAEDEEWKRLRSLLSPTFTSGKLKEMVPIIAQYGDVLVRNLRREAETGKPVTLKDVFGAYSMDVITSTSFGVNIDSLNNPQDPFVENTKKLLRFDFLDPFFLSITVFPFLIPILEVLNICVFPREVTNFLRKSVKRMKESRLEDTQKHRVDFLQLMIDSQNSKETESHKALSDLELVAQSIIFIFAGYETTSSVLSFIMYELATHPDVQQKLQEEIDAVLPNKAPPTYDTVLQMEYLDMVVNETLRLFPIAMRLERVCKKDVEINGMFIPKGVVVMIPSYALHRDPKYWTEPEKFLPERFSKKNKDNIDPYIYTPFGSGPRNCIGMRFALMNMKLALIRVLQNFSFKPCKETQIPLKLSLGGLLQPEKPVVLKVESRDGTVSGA

Assay [5] in a line: Confirmation and Secondary Assay for Modulators of Hemoglobin Beta Chain Splicing at IVS2 654 locus (AID 910).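 Also: per-well total GFP intensity by laser scanning cytometry after 2-day treatment.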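 Also: potency is read from the fitted curve at half-maximal effect; potency of activators that raise GFP signal by restoring correct splicing.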 The note with it: HeLa EGFP-654 splicing reporter, GFP fluorescence, 48 h; series mostly up to 46.1 µM. The method in brief:
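HeLa cells stably carrying EGFP interrupted by mutant beta-globin IVS2-654 intron (CMV-driven) were treated with compound for 2 days at 37C; corrected splicing was scored as total peak GFP intensity per well (488 nm excitation, 500-520 nm emission).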

The target in assay [6] is Cytochrome P450 2C9 (Homo sapiens) (UniProt P11712). Nature of the assay: qHTS Assay for Inhibitors and Substrates of Cytochrome P450 2C9 (AID 883). Also: nearly all actives have a fitted effect of over 60% in size. Also: potency is read from the fitted curve at half-maximal effect. The note with it: recombinant CYP2C9, luciferin-H luminescence, 60 min; series mostly up to 57.1 µM. The method in brief:
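A luminogenic readout tracked human CYP2C9 (10nM) converting deoxyluciferin (100uM, at KM) in 25mM KPO4 during 60 min at 37C with regenerated NADPH. Values normalized to 57uM sulphaphenazole as complete inhibition.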

Assay [7] can be described thus: qHTS Assay for Identification of Small Molecule Antagonists for NFkB Signaling Pathway (AID 895; active = well fitted inhibition curve with a large enough effect in the signal ratio, with a control signal flat, not every such curve was filed as active; the % refers to the signal ratio). The note with it: NFkB beta-lactamase reporter cells, FRET ratio 460/530, stimulated with 10 pM TNF alpha; series mostly up to 38.3 µM. The method in brief: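 NFkB-bla ME-180 cervical carcinoma cells with beta-lactamase reporter under NFkB response element; compounds added, then TNF alpha at 10 pM final (EC50), 5 h at 37 C. LiveBLAzer substrate 2 h, room temperature; emission 460/530 nm at 405 nm excitation.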

A short description of assay [8]: qHTS Assay for Identification of Small Molecule Agonists for Hypoxia Response Element Signaling Pathway (AID 914; active = well fitted activation curve with a large enough effect in the signal ratio, with a control signal flat, not every such curve was filed as active; the % refers to the signal ratio). The settings on record: ME-180 (cervical carcinoma) HRE-bla reporter, beta-lactamase ratio, CoCl2, 17 h; stronger effect = higher value. The method in brief:
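qHTS titration; ME-180 HRE-bla cells; EC50 CoCl2 co-treatment, 17 h at 37 degrees Celsius; CCF4 dye, ex 405nm, em 460nm and 530nm; %Activity from ratio; AC50.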

Where “and” joins values, the source holds several entries; their conditions need not be identical. Equal values may be shown once. Inconclusive results are not listed. Entries that show only a call come without a potency. A structure can be active in one record and inactive in another. Calls of active or inactive are those of the source. Unless noted, calls follow the shape of the dose curve; as a rule, active = well fitted curve in the direction sought with a large enough effect; inconclusive = small, poorly fitted or top-dose-only effect, or another doubt; inactive = no such curve, though single readings can be large; an effect the other way counts as inactive or inconclusive.

Chain of Cytochrome P450 2C9 (Homo sapiens) (P11712 whole entry, looked up): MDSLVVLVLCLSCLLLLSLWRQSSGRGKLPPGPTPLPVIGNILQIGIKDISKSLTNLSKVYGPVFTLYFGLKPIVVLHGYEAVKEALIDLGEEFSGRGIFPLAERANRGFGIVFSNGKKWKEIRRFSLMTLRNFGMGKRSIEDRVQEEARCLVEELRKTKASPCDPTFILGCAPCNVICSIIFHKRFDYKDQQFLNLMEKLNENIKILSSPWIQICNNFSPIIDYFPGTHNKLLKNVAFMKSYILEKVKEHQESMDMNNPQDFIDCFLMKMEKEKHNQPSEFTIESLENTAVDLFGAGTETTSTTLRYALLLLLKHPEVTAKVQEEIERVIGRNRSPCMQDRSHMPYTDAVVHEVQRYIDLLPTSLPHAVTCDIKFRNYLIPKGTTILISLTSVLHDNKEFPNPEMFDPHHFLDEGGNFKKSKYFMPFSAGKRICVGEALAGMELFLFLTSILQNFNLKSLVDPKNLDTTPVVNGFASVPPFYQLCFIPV
Chain of Cytochrome P450 2D6 (Homo sapiens) (P10635 whole entry, looked up): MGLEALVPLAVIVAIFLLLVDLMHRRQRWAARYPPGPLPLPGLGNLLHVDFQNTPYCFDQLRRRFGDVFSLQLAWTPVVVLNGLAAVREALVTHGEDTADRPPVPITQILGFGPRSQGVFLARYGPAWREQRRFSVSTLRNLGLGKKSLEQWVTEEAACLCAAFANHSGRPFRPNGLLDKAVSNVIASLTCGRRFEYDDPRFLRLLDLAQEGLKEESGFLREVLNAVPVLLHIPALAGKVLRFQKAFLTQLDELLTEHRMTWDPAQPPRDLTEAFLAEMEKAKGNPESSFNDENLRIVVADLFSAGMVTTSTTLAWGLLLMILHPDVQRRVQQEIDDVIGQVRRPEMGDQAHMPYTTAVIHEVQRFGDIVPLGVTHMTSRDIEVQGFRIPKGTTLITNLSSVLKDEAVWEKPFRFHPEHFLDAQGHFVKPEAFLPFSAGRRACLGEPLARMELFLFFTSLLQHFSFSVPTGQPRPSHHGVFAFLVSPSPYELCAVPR
Chain of Guanine nucleotide-binding protein G(i) subunit alpha-1 (Homo sapiens) (P63096 whole entry, looked up): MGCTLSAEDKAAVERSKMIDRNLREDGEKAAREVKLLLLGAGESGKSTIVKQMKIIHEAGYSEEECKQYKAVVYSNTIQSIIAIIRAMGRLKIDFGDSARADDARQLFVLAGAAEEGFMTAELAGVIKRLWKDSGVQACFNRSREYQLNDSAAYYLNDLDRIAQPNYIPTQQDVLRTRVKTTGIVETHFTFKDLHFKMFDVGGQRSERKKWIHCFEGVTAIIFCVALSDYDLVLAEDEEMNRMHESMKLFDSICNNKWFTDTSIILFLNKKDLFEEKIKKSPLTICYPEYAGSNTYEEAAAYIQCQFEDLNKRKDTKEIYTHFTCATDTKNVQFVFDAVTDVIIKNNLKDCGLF

In the case of `O=C1NC(=O)C(c2ccccc2[N+](=O)[O-])=C1Nc1ccc(O)c(Cl)c1`, the result in assay [1] and in assay [2] was inactive. The Potency entry in assay [3] was “inactive”.

As to `Cc1ccc(S(=O)(=O)NC(=O)NN2CC3CCCC3C2)cc1` (stereo not given), the Potency result in assay [4] and in assay [5] was “inactive” in each case.

With `CC1Cc2ccccc2N1NC(=O)c1ccc(Cl)c(S(N)(=O)=O)c1` (stereo not given), the Potency entry in assay [4] and in assay [5] was “inactive” each time.

As for `Nc1cc(C(Cl)=C(Cl)Cl)c(S(N)(=O)=O)cc1S(N)(=O)=O`, the Potency entry in assay [5] was “inactive”.

As to `CCCOc1ccc2nc(NC(=O)OC)[nH]c2c1`, the Potency result in assay [4] and in assay [5] was “inactive” each time.

On to `O=C1c2ccccc2-c2n[nH]c3cccc1c23`, for which the Potency result in assay [6] was “inactive”. The Potency is 3.98 µM (active) in assay [4]; “inactive and 398 nM (active)” in assay [3]. Further, the result in assay [2] was inactive.

For the compound `CN(C)CCc1c[nH]c2ccc(Cn3cncn3)cc12`, the Potency result in assay [4] and in assay [5] was “inactive” in each case.

`O=C(NC(Cc1cc(=O)[nH]c2ccccc12)C(=O)O)c1ccc(Cl)cc1` (stereo not given): the Potency entry in assay [4] and in assay [5] was “inactive” each time.

With `O=c1ccc2ccc(O)c(O)c2o1`, the compound was classed as inactive in assay [1]. For the same compound, in assay [7], the Potency entry is “inactive”.

As to `O=C1c2c(O)cc(O)cc2OC(c2ccc(O)c(O)c2)C1O` (stereo not given), in assay [2], the result was inactive.

As for `Cc1cc2cc3c(C)cc(=O)oc3c(C)c2o1`, the Potency in assay [4] was 3.98 µM (active). The result in assay [2] was inactive. Moreover, the Potency result in assay [5] was “inactive”.

In the case of `NNc1nncc2ccccc12`, the outcome in assay [1] and in assay [2] was inactive. Moreover, the Potency entry in assay [7] and in assay [5] was “inactive” in each case.

For the compound `O=C(NCCO[N+](=O)[O-])c1cccnc1`, the Potency in assay [6] was 2 µM (active).

Turning to `O=C(O)c1cccnc1Nc1cccc(C(F)(F)F)c1`, the compound was classed as inactive in assay [1] and in assay [2]. The Potency result in assay [3] and in assay [5] was “inactive” in each case.

As to `Cc1c(OCC(F)(F)F)ccnc1CS(=O)c1nc2ccccc2[nH]1` (stereo not given), the compound was called inactive in assay [1] and in assay [2]. Also, the Potency entry in assay [5] was “inactive”.

For `Cc1cccc(CN2CCN(C(c3ccccc3)c3ccc(Cl)cc3)CC2)c1` (stereo not given), the outcome in assay [2] was inactive. Also, in assay [5], the Potency result was “inactive”.

Consider `S=c1nc[nH]c2nc[nH]c12`, for which the Potency entry in assay [4] was “inactive”. In addition, the Potency in assay [5] is 3.16 µM (active).

For `Cc1cc(C2CCCCC2)n(O)c(=O)c1`, the Potency entry in assay [4] and in assay [5] was “inactive” each time.

Take `O=C(c1ccccc1)c1ccc2n1CCC2C(=O)O` (stereo not given): the Potency entry in assay [4] and in assay [5] was “inactive” in each case.

As to `C[C@@H](N)C1CCC(C(=O)Nc2ccncc2)CC1` (stereo not given in full), the Potency in assay [4] was 15.8 µM (active). Besides, the outcome in assay [2] was inactive.

With `Nc1nc(Cl)nc2c1ncn2[C@H]1C[C@H](O)[C@@H](CO)O1`, the Potency entry in assay [4] and in assay [5] was “inactive” in each case.

As to `CCOC(=O)C1=C(O)C(=O)N(Cc2ccccc2)C1`, in assay [6], the Potency is 3.98 µM (active). For the same compound, the result in assay [2] was inactive.

Consider `CN1CCC(=C2c3ccccc3CCc3sccc32)CC1`, for which, in assay [3], the Potency was 1.26 µM (active). The Potency result in assay [5] was “inactive”.

For `O=C(O)c1cn(-c2ccc(F)cc2)c2cc(N3CCNCC3)c(F)cc2c1=O`, the Potency result in assay [4] and in assay [5] was “inactive” throughout.

For the compound `O=c1oc2cc(O)ccc2s1`, the Potency entry in assay [4] and in assay [5] was “inactive” in each case.

On to `CN1C(C(=O)Nc2ccccn2)=C(O)c2sccc2S1(=O)=O`, for which the Potency entry in assay [4] and in assay [5] was “inactive” each time. Besides, the activation in assay [8] is -9.7% (inactive).

For the compound `COc1ccc2cc([C@H](C)C(=O)O)ccc2c1`, the outcome in assay [1] was inactive. For the same compound, the Potency entry in assay [7] is “inactive”.

Consider `CCN(CCO)CCCC(C)Nc1ccnc2cc(Cl)ccc12` (stereo not given), for which the Potency result in assay [5] is “inactive”.

On to `Cc1cc2c(s1)Nc1ccccc1N=C2N1CCN(C)CC1`, for which the Potency entry in assay [4] and in assay [5] was “inactive” in each case.

Consider `Cc1ncc([N+](=O)[O-])n1CC(C)O` (stereo not given), for which the Potency result in assay [4] and in assay [5] was “inactive” in each case.

As for `O=C(O)c1cc(=O)c2c(OCC(O)COc3cccc4oc(C(=O)O)cc(=O)c34)cccc2o1`, the Potency entry in assay [4] and in assay [5] was “inactive” throughout.

As to `Cc1cc(=O)oc2cc(O)ccc12`, the Potency result in assay [6] was “inactive”.

For `COC(=O)C1=C(C)NC(C)=C(C(=O)OC(C)C)C1c1cccc2nonc12` (stereo not given), the outcome in assay [2] was inactive.

The record behind these values is PubChem BioAssay (NCATS).
